The list is not random: actives were taken first. Their share in the collection is about 3.1%.
PAX8 reporter – inhibitors of PAX8 transcriptional activity in RMG-I cells; RMG-I TPO-luciferase reporter, SteadyGlo, 24 h; inhibition, % at 12.6 µM; 360,000 tested, 1.2% active;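 active = mean replicate inhibition at least 60% with every replicate also reaching 60%; inconclusive = only one of the two criteria is met; inactive = mean below 60% and not all replicates reaching 60%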;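 note: luciferase light reporting Pax8 driven TPO promoter activity; plate controls were median of neutral control wells for no effect and mitoxantrone controls for full effect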
TROY signal inh – inhibitors of TROY-dependent NF-kB signaling; Q293 LMP1-TROYcd NF-kB luciferase reporter, 4 h; 360,000 tested, 0.98% active; AID 1347056; inhibition, % at 10 µM;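 active = compounds whose plate-normalised and pattern-corrected inhibition of the luciferase reporter signal at the single screening dose is 50% or more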
LMP1 NFkB inh – reduces LMP1-driven NF-kappaB luciferase signal; 350,000 tested, 0.69% active; inhibition, % at 12.5 µM; LMP1-induced NF-kappaB luciferase reporter cells, luminescence; in the data active = inhibition above about 41%; inconclusive = no clear call, values can overlap the other calls;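 note: 0% = neutral control wells and 100% = reference inhibitor control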
LGR2 inh – blocks bursicon-induced cAMP signaling via Drosophila LGR2 | HEK293 LGR2, CRE-luciferase, bursicon-stimulated, 4 h | inhibition, % at 9.99 µM | 380,000 tested, 0.35% active | AID 720647;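 active = drop in luminescence signal, shown as inhibition above about 50% in the replicate tests, limit read from the data, passing the limit was not always enough; inconclusive = probably only some replicates passing the limit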;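 note: agonist challenge used bursicon conditioned medium at about half maximal strength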
EWS-Fli inh – inhibitors of EWS/Fli oncoprotein transcriptional activity; AID 651661; 350,000 tested, 0.67% active; inhibition, % at 12.6 µM; A673 NR0B1-luciferase reporter, viability-normalised;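 active = mean inhibition of at least 50% after viability correction, with every replicate also passing that limit; inconclusive = mean reaches 50% but only one of two replicates passes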;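 note: firefly luciferase signal divided by Alamar Blue viability fluorescence both relative to DMSO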
TWEAK-Fn14 inh – blocks TWEAK-Fn14 interaction in a reporter cell assay | 360,000 tested, 2% active | AID 1159606 | inhibition, % at 10 µM | TWEAK-stimulated Fn14 reporter cells, luciferase luminescence, 8 h; in the data active = inhibition above about 50%
An asterisk follows results filed as active; ? = inconclusive; . = no result shown.

SMILES	PAX8 reporter	TROY signal inh	LMP1 NFkB inh	LGR2 inh	EWS-Fli inh	TWEAK-Fn14 inh
C[C@@H]1CN([C@H](C)CO)C(=O)c2cc(-c3ccc(F)cc3)cnc2O[C@@H]1CN(C)C(=O)c1ccccc1F	.	.	.	-1	-4	.
CCOc1ccccc1N1CCN(C(=O)c2ccc(Cl)c(S(=O)(=O)N3CCCCC3)c2)CC1	24	53*	14	13	26	42
O=[N+]([O-])c1cccc(-c2nnc(-c3ccc4c(c3)OCO4)o2)c1	144*	-55	-31	-34	-97	-57
C[C@@H]1CN([C@H](C)CO)C(=O)c2cc(NS(=O)(=O)c3ccc(Cl)cc3)ccc2O[C@@H](C)CCCCO[C@@H]1CN(C)C(=O)CCC(F)(F)F	28	.	.	0	.	.
O=C(Nc1ccncc1)c1ccc(Cl)c(S(=O)(=O)N2CCc3ccccc32)c1	49	46	13	19	29	78*
CCOP(=O)(OCC)C(NC(=O)C(F)(F)F)c1ccccc1 (stereo unspecified)	-5	63*	-1	-5	-6	8
O=c1oc2ccccc2cc1-c1nc2ccccc2o1	.	0	-26	9	-44	20
C[C@H](CO)N1C[C@H](C)[C@@H](CN(C)S(=O)(=O)c2ccc(Cl)cc2)OCCCC[C@H](C)Oc2ccc(NC(=O)Nc3ccc(C(F)(F)F)cc3)cc2C1=O	33	.	.	16	9	.
C[C@@H]1CN([C@H](C)CO)C(=O)c2cc(NC(=O)c3ccncc3)ccc2O[C@@H]1CN(C)CC1CCCCC1	1	.	.	13	1	.
C[C@@H]1CN([C@H](C)CO)C(=O)c2cc(NC(=O)Nc3ccc(C(F)(F)F)cc3)ccc2O[C@@H](C)CCCCO[C@H]1CN(C)C	50	.	.	5	3	.
O=c1c(Cl)c(Cl)cnn1-c1ccccc1	108*	-1	0	104*	70*	91*
C[C@@H]1[C@@H](Sc2ccccc2)CC(=O)O[C@@H]1c1ccc(-c2ccccc2)cc1	24	-27	2	42	13	36
C[C@H]1CN([C@@H](C)CO)C(=O)c2ccccc2-c2ccccc2CO[C@H]1CN(C)S(=O)(=O)c1ccc(C(F)(F)F)cc1	102*	.	.	19	10	.
COc1cccc(-c2ccc([C@H]3[C@@H](CO)N4CCCCN(C(=O)c5ccc(F)cc5)C[C@H]34)cc2)c1	14	.	.	-4	-5	.
CCCc1nnc(SCc2ccc(OCC)cc2)n1N	.	6	77*	.	.	-26
CN1[C@H](C(=O)N2CCc3ccccc3C2)[C@@H](CO)[C@@H]2Cn3c(ccc(-c4ccccc4)c3=O)[C@@H]21	68*	.	.	3	18	.
CCC(=O)NC[C@H]1N[C@H](CO)[C@@H]1c1ccc(-c2cccc(C#N)c2)cc1	-10	.	.	3	9	.
Cc1ccc(C(=O)Nc2nnc(SCC(=O)N3CCCc4ccccc43)s2)cc1	21	15	51*	.	49	55*
O=C1/C(=C/N(C(=O)c2ccco2)c2ccc(Cl)cc2)Sc2ccccc21	.	60*	-20	.	.	83*
O=C(NCC[C@H]1CC[C@H](NS(=O)(=O)c2ccccc2)[C@H](CO)O1)c1ccccc1F	-16	.	.	-12	4	.
O=C(c1cccnc1)N1C[C@@H]2[C@H](c3ccccc31)[C@@H](CO)N2C(=O)C1CCCCC1	2	.	.	3	1	.
Cc1nnc(SCc2cc(=O)[nH]c(/N=C(\N)Nc3ccccc3)n2)s1	19	-7	-8	-5	24	-2
C[C@H](CO)N1C[C@H](C)[C@H](CN(C)CC2CC2)Oc2c(NC(=O)c3ccc(-c4nccs4)cc3)cccc2C1=O	5	.	.	-10	-1	.
COC(=O)C1=C(C)NC(C)=C(C(=O)OCC(C)C)C1c1ccccc1[N+](=O)[O-] (stereo unspecified)	55	33	91*	2	11	47
COc1ccc(C(C#N)c2ccc(=O)[nH]n2)cc1 (stereo unspecified)	-1	-12	52*	19	-2	-6
COc1ccc2c3c(n(C)c2c1)[C@@H](CO)N(C(=O)Nc1c(C)noc1C)CC31CCN(CC2CC2)CC1	.	.	.	-1	-5	.
COc1ccc(/C=N/NC(=O)c2cc(C)n(-c3ccccc3)c2C)cc1OC	-40	62*	6	-17	-29	14
COc1ccc(S(=O)(=O)N2CCCC2CNC(=O)C(=O)NCCc2ccccc2)cc1 (stereo unspecified)	31	1	-5	-30	44	24
